Tests used:
[1] = test system: Vero E6 infected with SARS-CoV-2; assay: morphology score (similarity to uninfected cells); higher = more like uninfected cells; settings: 24 h
[2] = test system: Vero E6 infected with SARS-CoV-2; assay: SARS-CoV-2 infection rate relative to infected DMSO; higher = more infection, active = 60 or less; settings: 24 h

| Compound | morphology score [1] | SARS-CoV-2 infection rate [2] |
| --- | --- | --- |
| CCc1nc(-c2cccc(C)c2)c(-c2ccnc(NC(=O)c3ccccc3)c2)s1 (10 µM) | 0.171 | 104% (inactive) |
| COc1ccc(CNCc2cccc3ccccc23)cc1 (10 µM) | 0.0641 | 105% (inactive) |
| C[N+](C)(C)CCOP(=O)(O)OC[C@H](O)CO [choline-alfoscerate] (10 µM) | 0.0475 | 114% (inactive) |
| CCN(CC)c1ccc(/C=N/NC(=O)c2ccc(O)cc2)cc1 (10 µM) | -0.186 | 107% (inactive) |
| CC#C[C@@H](CC(=O)O)c1ccc(OCc2cccc(-c3ccc(C(F)(F)F)cc3)c2)cc1 (10 µM) | 0.0803 | 108% (inactive) |
| O=C(NCCCN1CCC2(CC1)OCc1ccccc12)[C@H]1CCCN1Cc1ccccc1 (10 µM) | 0.505 | 63.5% (inactive) |
| CC(C)(O)C(=O)Nc1ccc([N+](=O)[O-])c(C(F)(F)F)c1 [2-hydroxyflutamide] (10 µM) | 0.0933 | 108% (inactive) |
| CCn1c(=O)n(C2=C(CO)CN(CC3CCCCCCC3)CC2)c2ccccc21 [trap-101] (10 µM) | -0.109 | 103% (inactive) |
| Cc1nc[nH]c1CCN [4-methylhistamine] (10 µM) | 0.105 | 99.5% (inactive) |
| Oc1ccc(C2(c3ccccc3F)CCC(F)(F)CC2)cc1 (10 µM) | 0.0902 | 93% (inactive) |
| Cc1cc(O)c(C(C)C)cc1Cl [chlorothymol] (10 µM) | -0.0977 | 104% (inactive) |
| Cc1onc(-c2ccccc2)c1C(=O)N[C@@H]1C(=O)N2[C@@H]1SC(C)(C)[C@@H]2C(=O)O [oxacillin] (10 µM) | -0.00627 | 110% (inactive) |
| COc1cc(OC)cc(C(=O)NNC(=O)Nc2cccc3ccccc23)c1 (10 µM) | 0.0721 | 105% (inactive) |
| CCC(=O)O[C@]1(C(=O)CO)CC[C@H]2[C@@H]3CCC4=CC(=O)CC[C@]4(C)[C@H]3CC[C@@]21C (10 µM) | 0.188 | 102% (inactive) |
| CC(=O)O[C@H]1C[C@@H]2CC[C@@H]3[C@H](CC[C@@]4(C)[C@H]3C[C@H](N3CC[N+](C)(C)CC3)[C@@H]4OC(C)=O)[C@@]2(C)C[C@@H]1N1CC[N+](C)(C)CC1 [pipecuronium] (10 µM) | 0.0487 | 106% (inactive) |
| CCCCCCCC/C=C\CCCCCCCC(=O)NCc1ccc(O)c(OC)c1 [olvanil] (10 µM) | 0.22 | 96% (inactive) |

| Compound | morphology score [1] | SARS-CoV-2 infection rate [2] |
| --- | --- | --- |
| Clc1ccc2c(c1)CCc1cccnc1C2=C1CCNCC1 [desloratadine] (10 µM) | 0.351 | 76% (inactive) |
| CCOC(=O)[C@H](CCc1ccccc1)N[C@@H](C)C(=O)N1C(=O)N(C)C[C@H]1C(=O)O [imidapril] (10 µM) | -0.0373 | 117% (inactive) |
| CN(C)CCOC(c1ccccc1)c1ccccc1.Cn1c(=O)c2[nH]c(Cl)nc2n(C)c1=O [dimenhydrinate] (10 µM) | -0.0688 | 110% (inactive) |
| CCN(c1cc(-c2ccc(CN3CCOCC3)cc2)cc(C(=O)NCc2c(C)cc(C)[nH]c2=O)c1C)C1CCOCC1 [tazemetostat] (10 µM) | 0.0658 | 104% (inactive) |
| CC(C)CCNC(=O)[C@H](CC(C)C)NC(=O)[C@H]1O[C@@H]1C(=O)O [loxistatin-acid] (10 µM) | 0.296 | 88% (inactive) |
| CN(C)CCc1ccc(O)cc1 [hordenine] (10 µM) | 0.163 | 90.5% (inactive) |
| C/C(=N\c1ccccc1N)c1c(C)cc(=O)n(O)c1O (10 µM) | -0.169 | 107% (inactive) |
| COc1ccc(C(=O)c2c(C)n(CCN3CCOCC3)c3cc(I)ccc23)cc1 (10 µM) | 0.116 | 102% (inactive) |
| COc1cc2/c(=N/c3ccc(Br)cc3F)nc[nH]c2cc1OCC1CCN(C)CC1 [vandetanib] (10 µM) | 0.0459 | 102% (inactive) |
| Nc1nc2c(ncn2[C@@H]2O[C@H](CO)[C@@H](O)[C@H]2O)c(=O)[nH]1 [guanosine] (10 µM) | 0.0982 | 106% (inactive) |
| COc1ccc2c(c1)c(CC(=O)N1CCOCC1)c(C)n2C(=O)c1ccc(Cl)cc1 (10 µM) | 0.131 | 112% (inactive) |
| N#Cc1ccc(N2N=C3c4ccc(C(=O)O)cc4CC[C@@H]3[C@@H]2C2CCCC2)cc1Cl (10 µM) | -0.174 | 108% (inactive) |
| CCC/N=C1\S/C(=C\c2ccc(OC[C@H](O)CO)c(Cl)c2)C(=O)N1c1ccccc1C [ponesimod] (10 µM) | -0.2 | 108% (inactive) |
| CC(C)/N=c1\cc2n(-c3ccc(Cl)cc3)c3ccccc3nc-2cc1Nc1ccc(Cl)cc1 [clofazimine] (10 µM) | 0.422 | 64% (inactive) |
| CC(C)(O)CS(=O)(=O)Nc1ccc2c(c1)CCN(C(=O)COc1cccnc1)C2 [Nampt-IN-1] (10 µM) | -0.0571 | 104% (inactive) |
| CCCC[C@@]1(C2CCCC2)Cc2cc(OCCCC(=O)O)c(Cl)c(Cl)c2C1=O (10 µM) | -0.08 | 92.5% (inactive) |
